The chains are these.
T1: UNK ZnF1-3 (human, UniProt Q9C0B0 31-174)
T1 sequence: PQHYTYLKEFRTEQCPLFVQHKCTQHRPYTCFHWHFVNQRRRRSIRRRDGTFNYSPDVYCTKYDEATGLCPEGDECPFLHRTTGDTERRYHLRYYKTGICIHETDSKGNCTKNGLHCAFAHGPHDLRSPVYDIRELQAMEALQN

B1: 23644147_23644267_867_3pUTR_ENSMUSG00000028986_ENSMUST00000030841|mouse|control|control (ssRNA)
RNA: GGGAGUUCUACAGUCCGACGAUCUUGAAUAAGUGGUUCAGCUUGUACUGUUUUACUUAGGAAAUUCUUCGAUAUAAGAGGAAACCUGACUUUAGCAAGGAUAUCAACCAUGAAUGGCUGGCGGUUAGGCUCAUCAUAUUUCAACAACAGAGGAUUGAGCAUCA
B2: chr2:25965407:25965408:-_ENSG00000143970_ENST00000336112|hu_mus|motif|central (ssRNA)
RNA: GGGAGUUCUACAGUCCGACGAUCAUGUGCUGCCGGAAUAAAAUCUCUAGGCAGGCUCUUUUCAUCAGAUGCUUGGCCUCGGGAGAAUAUGUAAUUCUCCUGGCCUAAAGUGGUUUGCUCACUCACUGGUGCCUCAGUCUUACCCAACAGAGGAUUGAGCAUCA
B3: 82834861_82834981_3494_CDS_ENSG00000038427_ENST00000343200|human|control|control (ssRNA)
RNA: GGGAGUUCUACAGUCCGACGAUCUUCAUUGACAGUACCCACUUCUCCCAAUCCUUCGUCGAUAAUGGAGGAAGCUGUACCAGAAAACUUUUGCACAGCACUGGGAAGCACUGGAACAACAGAGCUGCUGACUGUGACCAGUUGCAACAGAGGAUUGAGCAUCA
B4: chr14:70842435:70842436:-_ENSG00000213463_ENST00000256366|hu_hu|motif|central (ssRNA)
RNA: GGGAGUUCUACAGUCCGACGAUCCUGCACCUGUAACCUGUGCUGCACUCUCAGAGACACAGCAUAGCCUGCAUUACGAAAGAGGUCGGCAGCAUCCUGGUGCAGCAGGUUCUUUAGGUCUUGGCCAUUUACCGAAAGGAUCUUCAACAGAGGAUUGAGCAUCA
B5: chr6:13622506:13622507:-_ENSG00000010017_ENST00000011619|hu_mus|FALSE|FALSE (ssRNA)
RNA: GGGAGUUCUACAGUCCGACGAUCAGGAAGCAAUGUAAAGCGACAAAAACCUGUCCCCAGUACAUAAUUAAAAAAAAAUCUAAAUUUCAAAUCAGCAGAGCCGGUCUACUUCCAUGUUGACUGUUUGCCACAAUGUGAGUGUGACAACAGAGGAUUGAGCAUCA
B6: chr1:109605286:109605287:-_ENSG00000197780_ENST00000461096|hu_mus|hu_hu_hu_mus_True|8_88 (ssRNA)
RNA: GGGAGUUCUACAGUCCGACGAUCAAGUUUCAGAGUAACAUUCAGUAUACUUAAAUCAUGCAAUUAUCCUUAUUAUAAGCUAAGCAGAAUAAUAAUUUAAUACCGUAAGUGAACUACACACAAAGCCGUGUAUUCAGAAAUGGUCAACAGAGGAUUGAGCAUCA
B7: chr10:111893621:111893622:+_ENSG00000148700_ENST00000277900|hu_hu|FALSE|FALSE (ssRNA)
RNA: GGGAGUUCUACAGUCCGACGAUCUAAUUCAGACAGAUAGCUGUUUAUGGUGAAUUAUAAUAAUACUUCAUGAGGGCAGAGCUAAUUAAAACUAGUAAUUGCUUAAAAUUCAAAGCCAUUUCUGGACAUAUAAAAUGAGAGAUGCAACAGAGGAUUGAGCAUCA
B8: chr18:56900473:56900474:+_ENSMUSG00000024590_ENSMUST00000025486|mus_mus|FALSE|FALSE (ssRNA)
RNA: GGGAGUUCUACAGUCCGACGAUCAACAUCUAUCUCUUCAAUGCACACGUUCCCCGUGGCUGAGGCAGAGUGGGAAAUGCUAACACUGCUGCUCGCCUCCGACUCCUCCACAUCAACUCUCUUCCGCUUUCCUCUGGUGGUGCGCAACAGAGGAUUGAGCAUCA
B9: chr17:26793470:26793471:+_ENSMUSG00000001576_ENSMUST00000167662|mus_hu|FALSE|FALSE (ssRNA)
RNA: GGGAGUUCUACAGUCCGACGAUCCGGAGCUUAGAGCCAAAAAUUACAAAUGGCAGAGACUUGAGCUAUCCAUAAGAUAAUUUUAAAAAUCCUUCCACUGGACACUCCCCUUCAUUACAAAAGUAUGCAAACAAUCUUGCUAUACAACAGAGGAUUGAGCAUCA
B10: chr13:90244479:90244480:+_ENSMUSG00000012422_ENSMUST00000161568|mus_hu|FALSE|FALSE (ssRNA)
RNA: GGGAGUUCUACAGUCCGACGAUCCAAAAUGGUGUGCCCAGAGGAAAAGCAAGCACUAUUAAAUAUUAAUGCAAUCCUUAUCAACACAAAUUGAGCCAUUUUAAUAAAAAAGCUAGUCCAAAAAAGGUUCUCAUUCUAUAAAGACAACAGAGGAUUGAGCAUCA
B11: chr2:47387770:47387771:-_ENSG00000143933_ENST00000272298|hu_mus|hu_hu_hu_mus_True|18_38 (ssRNA)
RNA: GGGAGUUCUACAGUCCGACGAUCAAGGUUUAAGGACAAUGACAGUAAGAUAAGGGAAGAAAACAUGGAGGAAUGAAGUCCUAAUUACUAUACAUGCAUAUUUUUUUACAGUAGGGGAGAAACCUUUUUUACAGAUAAGUUACACAACAGAGGAUUGAGCAUCA
B12: chr10:117127018:117127019:-_ENSMUSG00000020184_ENSMUST00000020408|mus_mus|FALSE|FALSE (ssRNA)
RNA: GGGAGUUCUACAGUCCGACGAUCAGAUGGAAAGGACUUCUCACAUACACUUCCAAAGUCCUUCCAAGCGGAGAUUAUUUAAAAUAUAAGGAAAAUAUAAACAGCCAAUGCAAAUUACUUAAAACACAAAUAUAAAAUAAACAACAACAGAGGAUUGAGCAUCA
B13: chr14:35182089:35182090:-_ENSG00000165410_ENST00000422678|hu_mus|motif|central (ssRNA)
RNA: GGGAGUUCUACAGUCCGACGAUCCUUAAGAUCAAAUGGCACUUGGCUAUUAUUUUAUAGUGGCUUUCCUUCAAGGGAAACGGCAACACUGCCCCCCAGUUUCUCUCCCAGCGUCGAGCGGUCCUUAAUAUCGUCCAAGCCAUUCAACAGAGGAUUGAGCAUCA
B14: chr3:58389949:58389950:+_ENSMUSG00000075700_ENSMUST00000107924|mus_hu|FALSE|FALSE (ssRNA)
RNA: GGGAGUUCUACAGUCCGACGAUCCAAGAAGAAAACCAUCAUACAUGCAUAAACCUUAUUUUCUUGGCCCCACUGCCAGAUGCUAGGAGCUUGCAUGCCAAAGAAAGCAAAAGGAUCCUUGCCAACAAUUAUUAAGCCUAUUAACAACAGAGGAUUGAGCAUCA
B15: chr2:91446484:91446485:+_ENSMUSG00000040549_ENSMUST00000099716|mus_hu|motif|central (ssRNA)
RNA: GGGAGUUCUACAGUCCGACGAUCCAAUUUCUCAUCUGCCAUGUGUGUGUUGUAGAUGAGUCUUAGCUGCAUAAAAGUGGCGGUCAGAAACUGAUCAAUAUGGCCGGACAUGGCUUCAGCUUUGUCUUCCUGUCUCAGGACCUCCAACAGAGGAUUGAGCAUCA
B16: 89236039_89237110_928_3pUTR_ENSG00000065243_ENST00000370521|human|control|control (ssRNA)
RNA: GGGAGUUCUACAGUCCGACGAUCGGUUUUGCAUUAUCAAAAGCCAAUUCAUUAGUCUGGACUGCCUGAAGAAUCUGCAUUCGUAUGACUUCUAUUUUUGUCUUGCUGUCCUGGAGCAGUUGCUGAGCUGUACCAUGGAGUUUCCAACAGAGGAUUGAGCAUCA
B17: chr17:56552419:56552420:-_ENSMUSG00000013236_ENSMUST00000086828|mus_mus|mus_mus_mus_hu_False|1_98 (ssRNA)
RNA: GGGAGUUCUACAGUCCGACGAUCAAAAAAUACACUAUAAAAAAAAAAUGAAAUGUCACGGGAUACAGUUACACUGAGAGUUUUAAAAGAAAGCUGGAUUCUGGUCCCAGCCCAGUGUCCCCAGGCUGCAGAGCGGGGCAGAGGCAACAGAGGAUUGAGCAUCA
B18: chr17:56552419:56552420:-_ENSMUSG00000013236_ENSMUST00000086828|mus_mus|mus_mus_mus_hu_False|98_98 (ssRNA)
RNA: B17 RNA with C138A, A139G, G143C
B19: chr17:56552419:56552420:-_ENSMUSG00000013236_ENSMUST00000086828|mus_hu|FALSE|FALSE (ssRNA)
RNA: B17 RNA with A38U, A39U, C138A, A139G, G143C
B20: chr5:145543945:145543946:-_ENSG00000133706_ENST00000545646|hu_hu|hu_hu_hu_mus_True|1_8 (ssRNA)
RNA: GGGAGUUCUACAGUCCGACGAUCCUGAACGGCCAGUGGUGGGAAAUAAUCAAGCCAGUGCUCUGCUUCAGAAAACUUCACUAUGUCGUCAUCAGAGAGCCCAAGGGAUUUCAUAAUGUCCCACUGGUAUUUAGAAGAUCCAGCCAACAGAGGAUUGAGCAUCA
B21: chr17:56552419:56552420:-_ENSMUSG00000013236_ENSMUST00000086828|mus_mus|mus_mus_mus_hu_False|8_98 (ssRNA)
RNA: GGGAGUUCUACAGUCCGACGAUCAAAAAAUACACUAUAAAAAAAAAAUGAAAUGUCACGGGAUACAGUUACACUGAGAGUUUUAAAAGAAAGCUGGAUUCUGGUCCCAGCCCAGUGUCCCCAGGCUGAGUGCGGAAGAGGAGCCAACAGAGGAUUGAGCAUCA
B22: chr17:56552419:56552420:-_ENSMUSG00000013236_ENSMUST00000086828|mus_mus|mus_mus_mus_hu_False|8_48 (ssRNA)
RNA: B21 RNA with A38U, A39U, G88A, G92A, C93U, U94A, G95A

Here are results for 22 molecules from article PMC12136788.

Substitutions are numbered along the chain they refer to. In all, about 24,000 sequences were measured (“enrichment r”: median about 0.99, highest 2% from about 3.7 on). This is one part of a sample in which the highest values are shown more often than they occur.

This assay concerns the target T1, UNK ZnF1-3. The assay can be described thus: nsRBNS (natural sequence RNA bind-n-seq); RBNS binding buffer (assumed for nsRBNS): 25 mM Tris pH 7.5, 150 mM KCl, 3 mM MgCl2, 0.01% Triton X-100, 500 ug/ml BSA, 20 U/ml SUPERase-In, 4 C; UNK is unkempt and MSI1 is Musashi-1; names of the RNAs are library labels; protein concentration not given here; high values mean tight binding.
The molecule B1 returned a binding signal of 0.91 enrichment R.
With B2 the figure was 0.714 enrichment R; with B3, 0.912 enrichment R; with B4, 0.468 enrichment R.
Consider B5, for which the binding signal turned out to be 2.67 enrichment R.
Consider B6, for which the binding signal amounted to 0.504 enrichment R.
Regarding B7, the binding signal came out at 5.27 enrichment R.
In turn, B8 registered a binding signal of 1.08 enrichment R.
Turning to B9, the binding signal amounted to 3.67 enrichment R.
As to B10, the binding signal came to 4.62 enrichment R.
B11 returned a binding signal of 1.7 enrichment R.
In the case of B12, the binding signal amounted to 5.74 enrichment R.
Turning to B13, the binding signal worked out at 1.04 enrichment R.
B14 had a binding signal of 1.51 enrichment R.
B15 registered a binding signal of 0.637 enrichment R.
B16: the binding signal was determined as 0.571 enrichment R.
For the molecule B17, the binding signal was determined as 5.8 enrichment R.
On to B18, for which the binding signal stood at 4.54 enrichment R.
Take B19: the binding signal stood at 3.32 enrichment R.
The value for B20 was 1.44 enrichment R; that for B21 was 5.52 enrichment R.
In turn, B22 gave a binding signal of 6.71 enrichment R.
